In PubChem BioAssay AID1159580 (chemical genetic matrix, 2015):
Out of some 5,500 compounds screened, about 2,000 (36%) were called active. About 18% were inconclusive and are not listed. No stated cut-off is given here; in the data, active means normalized growth mostly below about 0.91 (no sharp cut-off); inconclusive means no clear call, values can overlap the other calls; inactive means mostly above about 0.92. The list shows a part of the results.

Assay: chemical genetic growth profiling, strain panel (AID 1159580);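 further: tested at 20 µM; growth read once vehicle control cultures reached saturation at 30 °C; 1 = growth at the plate median or of vehicle wells; lower values mean less growth of the strain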
Details: S. cerevisiae deletion strains, growth OD
[1] = locus YGR078C, strain PAC10, hits give low values
[2] = locus YMR263W, strain SAP30, hits give low values
[3] = locus YMR307W, strain GAS1, hits give low values
[4] = locus YPL055C, strain LGE1, hits give low values
[5] = locus YHR030C, strain SLT2, hits give low values
[6] = locus YJL095W, strain BCK1, hits give low values

Measured: normalized growth

CC(=O)[C@H]1CC[C@H]2[C@@H]3CC[C@H]4C[C@H](O)CC[C@]4(C)[C@H]3C(=O)C[C@]12C
inactive: locus YAL040C, strain CLN3, hits give low values 0.999 | locus YCL061C, strain MRC1 (second series), hits give low values 0.995 | locus YDR363W, strain ESC2, hits give low values 0.983 | locus YER002W, strain NOP16, hits give low values 0.993 | [1] 0.994 | [2] 1 | [3] 0.981 | locus YNL175C, strain NOP13, hits give low values 0.974 | locus YNL197C, strain WHI3, hits give low values 0.994 | locus YNL224C, strain SQS1, hits give low values 1.01 | locus YOR083W, strain WHI5 (second series), hits give low values 0.997 | [4] 0.947

CC(C)CCCC(C)[C@H]1CCC2C3CC[C@H]4CC(=O)CC[C@]4(C)C3CC[C@@]21C (stereo not given in full)
inactive: locus YAL021C, strain ccr4, hits give low values 0.957 | locus YAL026C, strain drs2, hits give low values 1 | locus YAL030W, strain snc1, hits give low values 0.996 | locus YBL061C, strain skt5, hits give low values 0.998 | locus YBR009C, strain hhf1, hits give low values 1.03 | locus YBR023C, strain chs3, hits give low values 0.989 | locus YBR171W, strain sec66, hits give low values 0.991 | locus YBR231C, strain swc5, hits give low values 1.01 | locus YBR279W, strain paf1, hits give low values 0.997 | locus YCL011C, strain gbp2, hits give low values 0.975 | locus YCL016C, strain dcc1, hits give low values 0.995 | locus YCL061C, strain MRC1, hits give low values 0.977 | locus YCL069W, strain vba3, hits give low values 0.992 | locus YCR088W, strain abp1, hits give low values 0.982 | locus YDL005C, strain med2, hits give low values 0.986 | locus YDL040C, strain nat1, hits give low values 0.984 | locus YDR001C, strain nth1, hits give low values 0.987 | locus YDR069C, strain doa4, hits give low values 0.993 | locus YDR137W, strain rgp1, hits give low values 0.958 | locus YDR159W, strain sac3, hits give low values 0.984 | locus YDR195W, strain ref2 0.974 | locus YDR297W, strain sur2, hits give low values 0.983 | locus YDR334W, strain swr1, hits give low values 0.96 | locus YDR335W, strain msn5, hits give low values 0.97 | locus YDR392W, strain spt3, hits give low values 0.97 | locus YEL003W, strain gim4, hits give low values 0.981 | locus YEL037C, strain rad23, hits give low values 0.987 | locus YEL061C, strain CIN8 (second series), hits give low values 0.98 | locus YER015W, strain faa2, hits give low values 1.02 | locus YER016W, strain bim1, hits give low values 0.985 | locus YER111C, strain swi4, hits give low values 0.995 | locus YER155C, strain BEM2 (second series), hits give low values 1.01 | locus YFR010W, strain ubp6, hits give low values 0.969 | locus YGL167C, strain pmr1, hits give low values 0.998 | locus YGL173C, strain kem1, hits give low values 0.988 | locus YGL227W, strain vid30, hits give low values 0.994 | locus YGL240W, strain doc1, hits give low values 1.03 | locus YGL253W, strain hxk2, hits give low values 0.984 | locus YHR013C, strain ard1, hits give low values 0.972 | locus YHR027C, strain rpn1, hits give low values 0.986 | locus YHR142W, strain chs7, hits give low values 0.93 | locus YJL092W, strain hpr5, hits give low values 0.961 | locus YJL095W, strain BCK1 (second series), hits give low values 1.01 | locus YJL115W, strain asf1, hits give low values 0.971 | locus YJL129C, strain trk1, hits give low values 0.935 | locus YJL154C, strain vps35, hits give low values 0.992 | locus YJL164C, strain tpk1, hits give low values 0.979 | locus YJL166W, strain qcr8, hits give low values 0.992 | locus YJL187C, strain SWE1, hits give low values 0.991 | locus YKL160W, strain elf1, hits give low values 0.963 | locus YKR026C, strain gcn3, hits give low values 0.991 | locus YKR091W, strain srl3, hits give low values 0.984 | locus YLL001W, strain dnm1, hits give low values 0.987 | locus YLL026W, hits give low values 0.997 | locus YLL041C, strain sdh2, hits give low values 0.979 | locus YLR027C, strain aat2, hits give low values 0.988 | locus YLR221C, strain rsa3, hits give low values 0.962 | locus YLR258W, strain gsy2, hits give low values 1.01 | locus YLR262C, strain YPT6 (second series), hits give low values 1 | locus YLR320W, strain mms22, hits give low values 0.993 | locus YLR342W, strain FKS1, hits give low values 0.993 | locus YLR357W, strain rsc2, hits give low values 0.996 | locus YLR370C, strain arc18, hits give low values 0.98 | locus YLR384C, strain iki3, hits give low values 0.996 | locus YML120C, strain ndi1, hits give low values 0.949 | locus YMR058W, strain fet3, hits give low values 0.973 | locus YMR125W, strain sto1, hits give low values 0.981 | locus YMR129W, hits give low values 0.957 | locus YMR205C, strain PFK2, hits give low values 1.02 | locus YMR231W, strain pep5, hits give low values 0.985 | locus YNL071W, strain lat1, hits give low values 0.989 | locus YNL209W, strain ssb2, hits give low values 0.992 | locus YNL248C, strain rpa49, hits give low values 0.935 | locus YNL322C, strain KRE1 (second series), hits give low values 0.981 | locus YNR049C, strain mso1, hits give low values 0.986 | locus YOR001W, strain rrp6, hits give low values 0.941 | locus YOR070C, strain gyp1, hits give low values 0.994 | locus YOR080W, strain dia2, hits give low values 0.976 | locus YOR083W, strain WHI5, hits give low values 0.952 | locus YOR106W, strain vam3, hits give low values 0.974 | locus YOR265W, strain rbl2, hits give low values 0.989 | locus YOR270C, strain vph1, hits give low values 0.981 | locus YOR290C, strain snf2, hits give low values 0.976 | locus YPL051W, strain arl3, hits give low values 0.975 | locus YPL078C, strain atp4, hits give low values 0.949 | locus YPL106C, strain sse1, hits give low values 1.01 | locus YPL240C, strain hsp82, hits give low values 0.987

C[C@]12CCC3C(CC[C@H]4C[C@H](O)CC[C@]34C)C1CCC2=O (stereo not given in full)
inactive: locus YLR113W, strain HOG1, hits give low values 0.912 | locus YNL183C, strain NPR1, hits give low values 0.837 | locus YOR231W, strain MKK1, hits give low values 0.861 | locus YPL256C, strain CLN2, hits give low values 0.853
active: [5] 0.63 | locus YHR079C, strain IRE1, hits give low values 0.831 | [6] 0.736 | locus YJR066W, strain TOR1, hits give low values 0.815

CC(C)CCCC(C)C1CCC2C3CCC4CC(=O)CCC4(C)C3CCC12C (stereo not given)
inactive: locus YAL013W, strain DEP1, hits give low values 1.01 | locus YBR021W, strain FUR4, hits give low values 1.02 | locus YBR229C, strain ROT2, hits give low values 1 | locus YCL029C, strain bik1, hits give low values 1.02 | locus YDL035C, strain GPR1, hits give low values 1.06 | locus YDL074C, strain BRE1, hits give low values 1.07 | locus YDL101C, strain DUN1, hits give low values 1.02 | locus YDL134C, strain PPH21, hits give low values 1.03 | locus YDL185W, strain tfp1, hits give low values 1.01 | locus YDL192W, strain arf1, hits give low values 1.05 | locus YDR101C, strain arx1, hits give low values 1.02 | locus YDR150W, strain NUM1, hits give low values 1 | locus YDR162C, strain NBP2, hits give low values 1.05 | locus YDR318W, strain mcm21, hits give low values 1.01 | locus YDR388W, hits give low values 1.02 | locus YDR502C, strain sam2, hits give low values 1.01 | locus YEL061C, strain CIN8, hits give low values 1.02 | locus YER110C, hits give low values 1.02 | locus YER155C, strain BEM2, hits give low values 1 | locus YER167W, strain BCK2, hits give low values 1 | locus YGL078C, strain dbp3, hits give low values 1.02 | locus YGL086W, strain mad1, hits give low values 1.02 | locus YGL248W, strain PDE1, hits give low values 1.04 | [1] 1.03 | locus YGR135W, strain pre9, hits give low values 1.03 | locus YGR252W, strain gcn5, hits give low values 1 | [5] 1.02 | locus YHR079C, strain IRE1 (second series), hits give low values 1 | locus YHR094C, strain hxt1, hits give low values 1.04 | locus YHR129C, strain ARP1, hits give low values 1.02 | locus YHR200W, strain rpn10, hits give low values 1.01 | locus YIL066C, strain RNR3, hits give low values 1.05 | locus YIL073C, strain SPO22, hits give low values 1.11 | locus YIL125W, strain kgd1, hits give low values 1.01 | locus YIR030C, strain dcg1, hits give low values 1.02 | [6] 1.06 | locus YJL134W, strain LCB3, hits give low values 1.01 | locus YJL168C, strain set2, hits give low values 1.01 | locus YJL187C, strain SWE1 (second series), hits give low values 1.03 | locus YJR043C, strain POL32, hits give low values 1.02 | locus YJR075W, strain HOC1, hits give low values 1.03 | locus YKL009W, strain mrt4, hits give low values 1.06 | locus YKL068W, hits give low values 1.01 | locus YKL085W, strain MDH1 (second series), hits give low values 1.02 | locus YKL085W, strain MDH1, hits give low values 1.02 | locus YKL190W, strain CNB1, hits give low values 1 | locus YKR001C, strain vps1, hits give low values 1.09 | locus YLR039C, strain RIC1, hits give low values 1.08 | locus YLR058C, strain SHM2, hits give low values 1.03 | locus YLR102C, strain apc9, hits give low values 1.02 | locus YLR262C, strain YPT6, hits give low values 1.09 | locus YLR268W, strain sec22, hits give low values 1.06 | locus YLR330W, strain CHS5, hits give low values 1.02 | locus YLR342W, strain FKS1 (second series), hits give low values 1.06 | locus YLR371W, strain rom2, hits give low values 1.01 | locus YLR418C, strain cdc73, hits give low values 1.05 | locus YML016C, strain PPZ1, hits give low values 1.02 | locus YML032C, strain rad52, hits give low values 1.02 | locus YML124C, strain tub3, hits give low values 1.01 | locus YMR078C, strain ctf18, hits give low values 1.01 | locus YMR223W, strain ubp8, hits give low values 1.04 | [2] 1.02 | [3] 1.19 | locus YNL067W, strain RPL9B, hits give low values 1.02 | locus YNL128W, strain TEP1, hits give low values 1.06 | locus YNL153C, strain GIM3, hits give low values 1.03 | locus YNL233W, strain BNI4, hits give low values 1 | locus YNL250W, strain rad50, hits give low values 1.02 | locus YNL271C, strain bni1, hits give low values 1.01 | locus YNL298W, strain CLA4, hits give low values 1.01 | locus YNL307C, strain MCK1, hits give low values 1.01 | locus YNL322C, strain KRE1, hits give low values 1.01 | locus YNR052C, strain pop2, hits give low values 1.01 | locus YOL012C, strain htz1 1.43 | locus YOL147C, strain pex11, hits give low values 1.01 | locus YOR061W, strain CKA2, hits give low values 1.04 | locus YOR069W, strain VPS5, hits give low values 1.01 | locus YOR136W, strain idh2, hits give low values 1.02 | locus YOR144C, strain elg1, hits give low values 1.01 | locus YOR184W, strain ser1, hits give low values 1.07 | locus YOR316C, strain cot1, hits give low values 1.02 | [4] 1.03 | locus YPL241C, strain CIN2, hits give low values 1.01 | locus YPR119W, strain clb2, hits give low values 1.01 | locus YPR141C, strain kar3, hits give low values 1.02 | locus YPR163C, strain tif3, hits give low values 1.03 | locus YPR167C, strain met16, hits give low values 1.02 | strain wtn01, hits give low values 1.04
